± gives the standard deviation. Whole data set: some 8,200 sequences, median “pre-steady-state target cleavage rate” near 0.024, cut for the highest 2% near 1.3. Many of the other results were omitted from the sample, so the highest values are more common in it than they were.
Tested on: MIWI (PIWIL1) piRISC loaded with L1MC piRNA (30 nt)
Assay: pre-steady-state target cleavage rate (min^-1); MIWI and MILI are mouse PIWI proteins and EfPiwi is from a freshwater sponge; tags in brackets are library labels; higher = faster piRNA-guided slicing of the target
Conditions: guide: L1MC piRNA 5'p-UAACUAAAUACUAUGCAAGCUGUAGGUCCU
In short: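 In this Cleave-'n-Seq assay, uncleaved targets were sequenced and normalised to depth and to weakly complementary targets. They came from a transcribed, DNA-blocked target RNA library […] mixed with 1 nM active affinity-purified piRISC carrying one synthetic guide, with or without 500 nM GTSF1 partner protein, in HEPES–potassium acetate buffer at 33 °C for 0–8 or 0–960 min. After three trials were pooled and k3 was capped at 0.0001 min^-1, the pre-steady-state cleavage rate was obtained from a burst-and-steady-state fit.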

[1] = auxiliary factor: 500 nM mouse GTSF1
[2] = auxiliary factor: none (no GTSF1)
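Note: 1 nM active piRISC with 0.1 nM target library at 33 °C single turnover.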

| Sequence | pre-steady-state target cleavage rate [1] | pre-steady-state target cleavage rate [2] |
| --- | --- | --- |
| UCGAGCUACAGCUUGCAUAGUAUUUAGAUA | 0.443 ± 0.041 | 0.0206 ± 0.0046 |
| UCCACCUACAGCUUGGUAAGUAUUUAGUUA | 0.0619 ± 0.011 |  |
| UCCUGGUACAGCUUGCAUUGUAUUUAGAAA | 0.0478 ± 0.013 |  |
| AGGACUUACAGCUUGCAUAGUAUUUAGUUA | 1.39 ± 0.064 | 0.0831 ± 0.012 |
| UCGACCUACAGCUUGGUUAGUAUUUACAAA | 0.0826 ± 0.02 |  |
| UCCACCUACAGGUUGCAUAGUAUUUAGUAA | 0.866 ± 0.1 | 0.0134 ± 0.0028 |
| UCCUGGAUGAGCUUGCAUGGUAUUUAGUUA | 0.743 ± 0.043 | 0.0817 ± 0.02 |
| AGGACCUACAGCUUGGAUAGUAUUAAGUUA | 0.722 ± 0.072 | 0.0226 ± 0.004 |
| UGGACCUUCAGGUUGCAUAGUAUUUAGUUA | 1.14 ± 0.099 | 0.0476 ± 0.01 |
| AGGACCUGCAGCUUGCAUAGUAUUUAGUUA | 1.38 ± 0.088 | 0.0689 ± 0.014 |
| UCCUGGUACAGCAUGCAUAGUAAUUAGUUA | 0.457 ± 0.054 | 0.0118 ± 0.0031 |
| AGGACGUUCAGCUUGCAUAGUAUUUAGUUA | 1.35 ± 0.063 | 0.0669 ± 0.01 |
| AGGACUCUACAGCUUGCAUAGUAUUUAGUUA | 1.28 ± 0.069 | 0.0617 ± 0.011 |
| UCCUGCUACACCAUGCAUAGUAUUUAGUUA | 0.783 ± 0.035 | 0.00793 ± 0.002 |
| UGGACCUACACUUGCAUAGUAUUUAGUUA | 1.33 ± 0.082 | 0.045 ± 0.0091 |
| UCCUCCUACAGCUUGCAUACUAUUUACUUA | 0.197 ± 0.023 | 0.018 ± 0.0033 |
| UGGACGUACAGCUUGCAUAGUAUUUUGUUA | 0.75 ± 0.055 | 0.052 ± 0.009 |
| UCCACCUACAGCUCGCAUAGUAUUUAGUUA | 1.11 ± 0.043 | 0.0579 ± 0.012 |
| UGGACCUACCAGCUUGCAUAGUAUUUAGUUA | 1.25 ± 0.1 | 0.0599 ± 0.013 |
| AGGUCCUACAGCUUGCAUAGUAUUUAGUUA | 1.43 ± 0.054 | 0.111 ± 0.019 |
| UCCUCCUCACAGCUUGCAUAGUAUUUAGUUA | 1.49 ± 0.064 | 0.0662 ± 0.014 |

| Sequence | pre-steady-state target cleavage rate [1] | pre-steady-state target cleavage rate [2] |
| --- | --- | --- |
| UCGACCUACAGCUUGCAUAGUAUUAACAAA | 0.401 ± 0.044 |  |
| UCCUGGAUCAGGAAGCAUAGUAUUUAGUUA | 0.00993 ± 0.0028 |  |
| UCGACGCUACAGCUUGCAUAGUAUUUAGUUA | 1.27 ± 0.063 | 0.094 ± 0.022 |
| UCCUGGUACAGUUUGCAUAGUAUUUAGUUA | 0.706 ± 0.044 | 0.0392 ± 0.0063 |
| UCCUGGAACAGCUUGGAUAGUAUUUAGUUA | 1.18 ± 0.043 | 0.0808 ± 0.015 |
| UGGACCUACAGCUCUGCAUAGUAUUUAGUUA | 1.56 ± 0.11 | 0.0566 ± 0.014 |
| AGGACCUACAGCUUGCUAUAGUAUUUAGUUA | 0.137 ± 0.037 |  |
| UCCUGGUACACGUUGCAUAGUAUUUUCAAA | 0.0245 ± 0.013 |  |
| UCCUGGAUGUCGAACGUUUGUAUAUAGUUA | < 0.0001 |  |
| UCCUGGAUGUCGAACGUAAGUAUUUAAUUA | < 0.0001 |  |
| UCGACCUACCGCUUGCAUAGUAUUUAGUUA | 1.64 ± 0.069 | 0.0745 ± 0.015 |
| UCCUGGUACAGCUUGCAUAGUAAUUAGAUA | 0.209 ± 0.042 | 0.00778 ± 0.0021 |
| UCCACCUACAGCUUGCAUAGUAUUUACUUA | 0.378 ± 0.044 | 0.0369 ± 0.0085 |
| UCCUGGAUCAGCUUGCAUAGUAUUUAGUUC [g2:g22:cont:t1C] | 1.14 ± 0.052 | 0.0609 ± 0.012 |
| UCCUGGAUGUGCUUGCAUAGUAAUUUGUUA | 0.0171 ± 0.0079 | 0.00536 ± 0.0029 |
| UCCUGGAUGUGCUUGCAUAGUGAUUUAGUUA | 0.00393 ± 0.0038 |  |
| UCCUGGAACAGCUUGCAGUAGUAUUUAGUUA | 0.00503 ± 0.0043 |  |
| AGGACCUACAGCUUGCAUAGUAUUUUGUUA | 0.949 ± 0.064 | 0.0718 ± 0.016 |
| AGGACCUAAGCUUGCAUAGUAUUUAGUUA | 1.05 ± 0.071 | 0.0685 ± 0.013 |
| UGGGACCUACAGCUUGCAUAGUAUUUAGUUA | 1.11 ± 0.1 | 0.134 ± 0.033 |
| UCCUGCUACAGCAUGCAUAGUAAUUAGUUA | 0.73 ± 0.077 | 0.00723 ± 0.0026 |

| Sequence | pre-steady-state target cleavage rate [1] | pre-steady-state target cleavage rate [2] |
| --- | --- | --- |
| UGGACCUACAGCUUGCAUGUAUUUAGUUA | 0.353 ± 0.055 | 0.00423 ± 0.0025 |
| UCCUCCUACAGCUUGCAUAGUAUUUAGUUU [g2:g26:cont:t1U] | 1.29 ± 0.04 | 0.0826 ± 0.02 |
| UCCACCUACUGCUUGCUUAGUAUUUAGUUA | 0.816 ± 0.029 | 0.0276 ± 0.0058 |
| AGGUCGUACAGCUUGCAUAGUAUUUAGUUA | 1.44 ± 0.065 | 0.0817 ± 0.012 |
| AGGAGGUACAGCUUGCAUAGUAUUUAGUAA | 0.803 ± 0.079 | 0.0437 ± 0.0095 |
| UCCUGGAUGUCCUUGAAUAGUAUUUAGUUA | 0.0223 ± 0.0065 | 0.00268 ± 0.0026 |
| AGGACCUACAGCUAGCAUAGUAUUUAGUUA | 1.16 ± 0.061 | 0.0412 ± 0.0085 |
| UCCUGGUACACCUUGCAUAGUAUAUAGUUA | 0.555 ± 0.09 | 0.00685 ± 0.0027 |
| UCCUGCUACAGCUUGCAUUCUAUUUACAAA | 0.0158 ± 0.0068 |  |
| AGGUCCAACAGCUUGCAUAGUAUUUAGUUA | 1.5 ± 0.04 | 0.0907 ± 0.014 |
| UCCUGGAUGUGCUUGCAUAGUAUUUAUUA | 0.0179 ± 0.0058 |  |
| UCGACCAUACAGCUUGCAUAGUAUUUAGUUA | 0.86 ± 0.039 | 0.0901 ± 0.015 |
| UCCUGGAUGUGCAUGCAUAGUAUUUAGUUA | 0.13 ± 0.014 | 0.00793 ± 0.0025 |
| UCCUCCUACAGCUUACAUAGUAUUUAGUUA | 1.14 ± 0.031 | 0.0275 ± 0.0041 |
| UCCACCUACAGCUUGCAUGGUAUUUAGUUA | 1.3 ± 0.061 | 0.0488 ± 0.01 |
| UCCUGGUACAGCUUGCAUGGUAUUUAGUUA | 0.891 ± 0.058 | 0.0741 ± 0.018 |
| UCGACCUACAGCUUACAUAGUAUUUAGUUA | 1.59 ± 0.062 | 0.0382 ± 0.0069 |
| AGGACCUACAGCUUGCAUAGUAUUAGUUA | 0.385 ± 0.053 | 0.00372 ± 0.003 |
| UGGACCUACAGCUUGCAAUAGUAUUUAGUUA | 0.0655 ± 0.011 |  |
| AGGACCUACAGCUUGCGAUAGUAUUUAGUUA | 0.108 ± 0.026 |  |

— the supplement of paper PMC10338343
